A selection: hits, their analogues and other compounds. The true share with any hit is near 19%.
TDP1 cell CPT: growth inhibition of DT40 Tdp1-/-;hTDP1 cells with camptothecin (screen for TDP1 inhibitors). hit rate 12% among 420,000. AID 686979. chicken DT40 Tdp1-/-;hTDP1 cells + 20 nM CPT, ATP luminescence, 48 h. Potency, µM (titrated, usually from 46.2 µM), without a hit: top-dose activity change, negative = growth inhibition, most hits filed as inhibitors; also: potency is read from the fitted curve at half-maximal effect; nearly all actives have a fitted effect of over 55% in size
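Chicken DT40 Tdp1-/- cells complemented with human TDP1, 400 cells/well, exposed to compounds plus 20 nM camptothecin for at least 48 h at 37 C; viability read as ATP content by CellTiter-Glo luminescence.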
HT1080NT lethal: kills 2HG-producing HT-1080-NT fibrosarcoma cells; hit rate 1.6% among 360,000; AID 686970; Potency, µM (series often up to 46.1 µM), inactives show at the top dose activity, negative = less viability, hits mostly cytotoxic; HT-1080-NT fibrosarcoma viability, CellTiter-Glo ATP luminescence, 48 h;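 also: NT is the 2HG producing partner of a matched IDH1 knockdown line; potency is read from the fitted curve at half-maximal effect; 0% = DMSO-treated cells and -100% = media-only wells without cells; nearly all actives have a fitted effect of over 55% in size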
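Compounds were tested in concentration-response format on HT-1080-NT cells for 48 hours at 37 degrees C. Cell viability came from CellTiter-Glo luminescence; curves were classified by r2, response magnitude and activity.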
ELG1 DNA repair: inhibitors of ELG1-dependent DNA repair in HEK293T cells; AID 504467; Potency, µM (doses to about 46.1 µM), for the others: top-dose activity change, negative = inhibition, usual class: inhibitors; hit rate 2.3% among 330,000; HEK293T ELG1-luciferase reporter, luminescence, 16 h; DNA damage induced by 5-fluorouridine; also: potency is read from the fitted curve at half-maximal effect; nearly all actives have a fitted effect of over 55% in size
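Luminescence from the luciferase reporter, measured 30 min after ONE-Glo reagent at room temperature, was the read-out. Beforehand, 2,000 cells per well were exposed for 16 hr at 37 °C to 5-fluorouridine together with compound or vehicle.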
TDP1 cell noCPT: qHTS for Inhibitors of human tyrosyl-DNA phosphodiesterase 1 (TDP1): qHTS in cells in absence of CPT | DT40 Tdp1-/- hTDP1 cells, no CPT, ATP luminescence, 48 h | Potency, µM (top dose mostly 46.2 µM), inactives show at the highest dose activity change, negative = growth inhibition, actives largely listed as inhibitors | hit rate 15% among 420,000 | AID 686978, 2013; also: potency is read from the fitted curve at half-maximal effect; nearly all actives have a fitted effect of over 55% in size
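No-CPT arm: Tdp1-/-;hTDP1 DT40 cells (400/well) plus compounds, incubated ≥48 hr at 37 °C. Readout CellTiter-Glo luminescence.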
IL-1B inflam inh: inflammasome signaling inhibition, IL-1 beta readout | AID 743279 | activity change, % at 57.5 µM | hit rate 4.7% among 360,000 | THP-1 LPS/ATP IL-1B secretion, AlphaLISA, 16 h; active compounds read low; in the data active = activity change below about -50%; inconclusive = mostly about -30% to -49%
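THP-1 cells pretreated 1 hr with compounds (up to 57.5 uM final), then stimulated with LPS (250 ng/mL final) plus ATP (1.25 mM final); secreted IL-1B measured by AlphaLISA after 16 hr, decreased signal indicating inhibition.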
HT1080 IDH1KD tx: kills HT-1080 cells with IDH1 knockdown; HT-1080 IDH1 knockdown viability, ATP luminescence, 48 h; Potency, µM (highest dose often 46.1 µM), for inactives: at the highest dose activity, negative = toxicity, hits mostly cytotoxic; hit rate 2% among 360,000;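 also: potency is read from the fitted curve at half-maximal effect; 0% = DMSO wells and -100% = cell-free medium wells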
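Using the IDH1-knockdown HT-1080 line run in the same batch and compound series as the NT line, viability after 48 h at 37 °C was determined by CellTiter-Glo luminescence and expressed as % activity.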
An asterisk follows results filed as active; ? = inconclusive; . = not tested or not shown; ! = not active in a repeat. Unless noted, calls follow the shape of the dose curve; as a rule, active = well fitted curve in the direction sought with a large enough effect; inconclusive = small, poorly fitted or top-dose-only effect, or another doubt; inactive = no such curve, though single readings can be large; an effect the other way counts as inactive or inconclusive. Unless noted, % is scaled to controls: 0 for no effect and ±100 for the full control effect.

SMILES	TDP1 cell CPT	HT1080NT lethal	ELG1 DNA repair	TDP1 cell noCPT	IL-1B inflam inh	HT1080 IDH1KD tx
C=CCn1c(SCc2nc3ccccc3c(=O)[nH]2)nc2ccccc2c1=O	?	?	?	?	13.8	?
COc1cc2c(cc1OC)C(C)N(C(=O)c1cc3c(C)cc(C)cc3[nH]1)CC2 (centres undefined)	16.4µM*	?	16.4µM*	16.4µM*	-80.6*	6.51µM*
Cn1nc(-c2ccccc2)c(C(O)c2ccc(Cl)cc2)c1Cl (centres undefined)	?	0.5%	-3.7%	?	20.9	-9.9%
O=C(NCc1cccc(F)c1)c1ccc2nc(N3CCOCC3)sc2c1	-2.2%	0.0%	?	-25.7%	-6.8	-1.0%
O=C(C1CCCN(S(=O)(=O)c2cccc3nonc23)C1)N1CCN(c2cccc(Cl)c2)CC1 (centres undefined)	16.4µM*	-0.5%	?	23.1µM*	-52.5*	5.3%
CCN(CC)c1nc2c(c(=O)n(C)c(=O)n2C)n1CCCc1ccccc1	20.6µM*	-1.8%	-23.5%	23.1µM*	22.8	0.9%
C=CC[C@@H](CC(=O)N[C@@H](CO)Cc1ccccc1)C(=O)N[C@@H](COC(=O)[C@@H](CC=C)CC(=O)OC(C)(C)C)Cc1c[nH]c2ccccc12	20.6µM*	-8.0%	-21.4%	13µM*	-21.4	-5.5%
O=C(COCc1cc(-c2ccc3c(c2)OCO3)on1)NCc1ccc(F)cc1	?	.	.	-21.5%	.	.
Cn1nc(C(=O)N2CCN(c3ccccc3F)CC2)c2c1-c1ccccc1S(=O)(=O)C2	14.6µM*!	17.7%	-6.0%	?	0.0	0.0%
O=S(=O)(c1ccc(-c2csc(=Nc3ccccc3)n2CCCN2CCOCC2)cc1)N1CCOCC1	?	-22.0%	-21.7%	?	-61.4*	-3.5%
NC1=NC[C@H](Cc2ccc(O)cc2)N1CCc1cccc2ccccc12	18.4µM*	-0.8%	23.4%	14.6µM*	?	1.1%
Cc1ccc(-c2noc(CNC(=O)COc3ccccc3C)n2)cc1	-13.8%	-19.9%	-7.4%	5.3%	-9.0	-16.4%
O=C(C1CCCN(S(=O)(=O)c2cccc3nonc23)C1)N1CCC(Cc2ccccc2)CC1 (centres undefined)	20.6µM*	-23.7%	.	18.4µM*	?	-21.7%
Cc1cccc(N2CCN(C(=O)CCS(=O)(=O)c3ccc4c(c3)CC(=O)N4C)CC2C)c1 (centres undefined)	16.4µM*	.	.	?	.	.
COc1cccc(N2CCN(C(=O)c3ccc(C)c(NC(=O)c4nsc5ccccc45)c3)CC2)c1	?	.	.	18.4µM*	.	.
CC(OC(=O)c1cccc(S(=O)(=O)N2CCCCCC2)c1)C(=O)Nc1ccc(S(N)(=O)=O)cc1 (centres undefined)	-2.3%	-2.0%	-7.6%	?	2.2	1.3%
COc1ccc(S(=O)(=O)N2CCN(Cc3ccccc3)CC2)cc1	-26.5%	5.7%	?	?	-5.5	6.1%
Cc1cc(C)c(NC(=O)C2CC(=O)N(C3CCCC3)C2)c(C)c1 (centres undefined)	-13.0%	0.0%	?	11.3%	3.8	8.2%
Cc1cc(C)c(NC(=O)Cn2c(=O)n(CCc3ccccc3)c(=O)c3ccccc32)c(C)c1	14.6µM*	.	.	20.6µM*	.	.
CCN1CCN(c2cc(C)c3cc(NC(=S)N(CC)CC)ccc3n2)CC1	?	-11.2%	-6.5%	?	-8.9	-7.5%
CC1=C(C(=O)OC2CCCC2)C(c2coc3ccccc3c2=O)C2=C(CCCC2=O)N1 (centres undefined)	-18.7%	-6.5%	25.9%	0.411µM*	-12.2	9.3%
CCCn1c(=O)c(C(=O)Nc2ncccc2O)c(O)c2ccccc21	-15.0%	5.8%	-1.7%	-2.6%	4.8	12.5%
COc1ccc(-c2ccc(OC)c([C@H]3[C@H]4C=CC[C@@H](C)[C@@H]4C(=O)N3Cc3ccccc3)c2)cc1C	?	16.3%	-12.4%	10.3µM*	26.4	8.3%
Cn1c(=NC(=O)CS(=O)(=O)c2ccccc2)sc2cc(F)ccc21	?	-0.9%	.	?	26.9	-1.9%
Cc1nc(NCc2cccnc2)c2c3c(sc2n1)CCCC3	?	-13.7%	-11.5%	?	-20.2	-13.3%
SMILES	TDP1 cell CPT	HT1080NT lethal	ELG1 DNA repair	TDP1 cell noCPT	IL-1B inflam inh	HT1080 IDH1KD tx
Cc1ccc2c(c1)cc1c(=O)n(Cc3ccccc3Cl)nc(C)n12	1.4%	.	.	-1.3%	.	.
COc1ccc(C(C(=O)NCc2ccccc2)N(C(=O)Cn2nnc3ccccc32)c2cccc(OC)c2)cc1 (centres undefined)	?	.	.	-15.6%	.	.
O=[N+]([O-])c1cnc(Nc2ccc(Cl)cn2)c([N+](=O)[O-])c1	?	-26.8%	?	?	-55.0*	?
Cc1cc(NC(=O)c2ccc(Cl)cc2)cc(C)c1OCC(=O)N1CCOCC1	7.3%	5.1%	?	-5.7%	16.8	-1.3%
CCN(CC)CCC(=O)c1ccc(F)cc1	2.91µM*	-2.2%	2.7%	2.31µM*	6.5	4.4%
c1ccc(COC(CN2CCCCCC2)CN2CCCCCC2)cc1	10.3µM*	-4.6%	?	20.6µM*	-19.5	-7.1%
COc1cc(C(=O)NC2CCCc3ccccc32)cc(OC)c1C (centres undefined)	?	-29.9%	-2.2%	?	43.6	-20.9%
COc1ccc(CCN2C(=O)CC(NNc3ccc([N+](=O)[O-])cc3)C2=O)cc1OC (centres undefined)	20.6µM*	-1.3%	-8.8%	20.6µM*	-5.8	-2.4%
CCOC(=O)C1CCN(C2=C(NS(=O)(=O)c3ccc(Cl)cc3)C(=O)c3ccccc3C2=O)CC1	-15.9%	-2.6%	?	?	-9.1	-18.3%
CC(C)N1CCc2c(sc(NC(=O)c3cc4cc([N+](=O)[O-])ccc4s3)c2C(N)=O)C1	4.61µM*	?	-1.4%	4.61µM*	121.4	?
CCN(C[C@H]1N[C@@](CC)(C(=O)OC)[C@H]2C(=O)N(Cc3ccccc3)C(=O)[C@@H]12)S(=O)(=O)c1ccc(C(C)(C)C)cc1	13µM*	-1.8%	-1.8%	23.1µM*	-15.4	-1.6%
CC(NC(=O)C1CCN(C(=O)c2ccc(F)cc2)CC1)c1ccc(-n2ccnc2)cc1 (centres undefined)	-3.2%	2.9%	7.1%	2.8%	-7.0	7.4%
CC1CC(C)CN(c2ncc3c(n2)CC(c2ccc(Cl)cc2)CC3=O)C1 (centres undefined)	?	3.4%	-14.3%	8.2µM*	-11.5	1.3%
O=C(CSCc1ccc(F)cc1)N1CCN(c2ccc(Cl)cc2)CC1	16.4µM*	.	.	20.6µM*	.	.
CC(C)S(=O)(=O)N1CCCC(c2cc(C(=O)NCc3ccccc3)no2)C1 (centres undefined)	-3.4%	17.6%	.	-11.1%	-14.4	8.9%

Screening data: PubChem, National Center for Advancing Translational Sciences (NCATS)
